Assay outcomes: PubChem, several laboratories
The list is not random: actives were taken first. Their share in the collection is about 3.2%.
SMARCA2 act: SMARCA2 function activation, primary screen; AID 652017; actives 1% (n = 370,000); activation, % at 9.1 µM; MG213 cells, MMTV-luciferase reporter, dexamethasone, overnight; in the data active = activation above about 7.8%;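 note: 0% = vehicle wells and 100% = reference activator wells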
Rtt109 Vps75: blocks Candida albicans Rtt109/Vps75 acetyltransferase activity. actives 0.16% (n = 330,000). inhibition, % at 34.9 µM. AID 540336. purified Rtt109/Vps75, ThioGlo CoA-SH fluorescence, 4 h;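 active = inhibition of at least 50% in every replicate; inconclusive = best replicate reaches 50% inhibition but some replicates fall short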
Target sequence (Q5AAJ8 whole entry, looked up): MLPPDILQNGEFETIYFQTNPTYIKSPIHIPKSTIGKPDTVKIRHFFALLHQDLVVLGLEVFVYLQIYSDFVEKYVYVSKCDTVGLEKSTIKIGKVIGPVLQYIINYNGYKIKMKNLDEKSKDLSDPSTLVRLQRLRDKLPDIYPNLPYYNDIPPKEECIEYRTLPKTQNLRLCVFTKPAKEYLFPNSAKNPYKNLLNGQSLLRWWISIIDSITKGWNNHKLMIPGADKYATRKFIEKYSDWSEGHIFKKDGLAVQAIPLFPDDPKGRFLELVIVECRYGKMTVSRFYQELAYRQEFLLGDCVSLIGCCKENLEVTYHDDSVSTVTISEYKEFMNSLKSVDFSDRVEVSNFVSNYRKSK
esBAF inh: inhibitors of esBAF chromatin remodeling in mouse ES cells. Bmi1-luciferase knock-in reporter, 24 h; 100% = twice the neutral-well signal. reporter increase, % at 12.5 µM. actives 2% (n = 350,000). AID 602393; in the data active = activation above about 40%; inconclusive = no clear call, values can overlap the other calls;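 note: 0% = median of the plate's neutral control wells and 100% = double that signal; a rise in the Bmi1 reporter signal indicates esBAF inhibition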
dFosB activator: enhances mouse delta FosB homodimer DNA binding | P13346 | purified delta FosB, TAMRA-CDK5 oligo fluorescence polarization; percent of positive-control signal above neutral wells | activation, % at 25 µM | actives 0.99% (n = 340,000) | AID 493131;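 active = mean activation above about 17%, with every replicate also reaching it, limit read from the data, passing the limit was not always enough; inconclusive = only one of the two conditions met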
Target sequence (P13346 whole entry, looked up): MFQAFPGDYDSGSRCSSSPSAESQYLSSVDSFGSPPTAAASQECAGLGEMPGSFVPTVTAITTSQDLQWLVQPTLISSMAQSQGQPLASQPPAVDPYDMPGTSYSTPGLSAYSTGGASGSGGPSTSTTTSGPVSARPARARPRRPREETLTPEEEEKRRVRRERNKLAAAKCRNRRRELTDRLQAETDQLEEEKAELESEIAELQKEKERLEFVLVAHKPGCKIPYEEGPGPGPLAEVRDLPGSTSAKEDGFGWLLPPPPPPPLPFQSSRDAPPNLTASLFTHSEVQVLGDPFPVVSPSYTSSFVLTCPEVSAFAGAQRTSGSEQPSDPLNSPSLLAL
Dyrk1A ADPGlo: inhibitors of rat Dyrk1A kinase. Q63470. inhibition, % at 12.5 µM. AID 504441. ADP-Glo luminescence, NFATc1 peptide. actives 0.43% (n = 310,000); in the data active = inhibition above about 50%;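 note: plate controls were vehicle with enzyme for no effect and no enzyme for full effect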
CDK5 inh: CDK5/p35 (human) kinase inhibition. Recombinant CDK5/p35, ADP-Glo luminescence, 60 min. inhibition, % at 10 µM. actives 0.01% (n = 330,000). AID 488839;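 active = highest replicate inhibition of at least 50% and at least 75% of replicates reaching 50%; inconclusive = only one of the two criteria met; inactive = both criteria failed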;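 note: plate controls were DMSO neutral control for no effect and GW8510 at 10 µM for full effect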
Ring1 derepress: confirmation of esBAF inhibitors: Ring1 de-repression in mouse ESCs; shares compounds with esBAF inh; mouse ESC E14, Ring1 mRNA RT-qPCR fold change; fold change at 33 µM; 550 tested, under 10 active; AID 743176;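 active = Ring1 gene expression raised more than 2-fold over untreated cells in both replicates at either tested dose; inconclusive = only one replicate above 2-fold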;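 note: Ring1 transcript normalised to actin housekeeping signal by TaqMan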
esBAF Fgf4 qPCR: esBAF inhibition confirmed by Fgf4 repression; shares compounds with esBAF inh; mouse ESC E14, Fgf4 mRNA qPCR fold change; active compounds read low; Fgf4 expression fold change at 33 µM; actives 4% (n = 550);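 active = Fgf4 expression under 0.8 fold of control in both repeat measurements at one or both tested doses; inconclusive = under 0.8 fold in just a single repeat measurement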;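 note: Fgf4 transcript normalised to actin in duplex TaqMan qPCR; cells exposed to compound for 24 h before lysis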
Bmi1 derepress: de-represses Bmi1 in mouse ESCs, confirming esBAF inhibition; shares compounds with esBAF inh; fold change at 33 µM; mouse ESE14 ES cells, Bmi1 mRNA qPCR fold; active compounds read high; AID 743180; 550 tested, under 10 active;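 active = Bmi1 expression fold change above 6 at either tested concentration, seen in replicate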;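 note: higher fold means more Bmi1 de-repression and stronger esBAF inhibition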
A549 tox SP: kills or reduces viability of A549 cells. shares compounds with esBAF inh. A549 cytotoxicity, plate reader. cell viability change % (negative = cytotoxic), % at 25 µM, hits read low. 550 tested, under 10 active. AID 743188; call rule not given here
HepG2 cytotox SP: cytotoxicity in HepG2 cells; shares compounds with esBAF inh; plate reader; active compounds read low; activity change, negative = inhibition, % at 25 µM; actives 4% (n = 550); AID 743189; in the data active = activity change below about -50%
HEK293 tox SP: cytotoxicity in HEK293 cells. shares compounds with esBAF inh. plate reader. activity change, negative = inhibition, % at 25 µM, hits read low. actives 3% (n = 550). AID 743190; in the data active = activity change below about -38%, passing the limit was not always enough
Numbers without * were called inactive; ? = inconclusive; . = no result given.

SMILES	SMARCA2 act	Rtt109 Vps75	esBAF inh	dFosB activator	Dyrk1A ADPGlo	CDK5 inh	Ring1 derepress	esBAF Fgf4 qPCR	Bmi1 derepress	A549 tox SP	HepG2 cytotox SP	HEK293 tox SP
Cc1ccc(-c2nnc(NC3CCCCC3)c3ccccc23)cc1S(=O)(=O)N1CCN(C)CC1	-1	-3	-9	-8	-1	-3	.	.	.	.	.	.
COc1ccccc1C(=O)O/N=C(\N)c1ccccn1	-1	-4	-36	-3	.	2	.	.	.	.	.	.
CSc1nc2ccc(NC(=O)NC(=O)c3c(F)cccc3F)cc2s1	3	-9	.	3	-2	1	.	.	.	.	.	.
CC(=O)Nc1ccc2nc(C)n(Cc3ccc(Cl)cc3)c(=O)c2c1	3	-11	55*	-1	3	-1	1.6	0.81	1.3	-6	-12	-17
COCC#Cc1ccc2c(c1)O[C@@H](CN(C)Cc1ccncc1)[C@@H](C)CN([C@H](C)CO)S2(=O)=O	.	.	-5	.	.	.	.	.	.	.	.	.
COc1ccc(OCc2cc(C(=O)N(Cc3nccn3C)C(C)C)no2)c2ccccc12	0	-7	70*	-8	-2	2	0.82	0.89	1.5	1	-31	-7
COc1ccc(C(=O)Nc2nc3ccccc3[nH]2)cc1	-4	-5	-69	-6	10	1	.	.	.	.	.	.
Oc1cccc(/C=N/N2CCCCC2)c1O	3	5	61*	4	0	0	1	1.2	1.9	-12	-43	-16
Fc1ccc(Nc2nnc(-c3ccncc3)s2)cc1Cl	1	.	67*	.	.	.	1.2	0.88	1.6	-6	-25	-2
CC(C)NC(=O)N[C@H]1CC[C@H](CCNC(=O)C2CCCC2)O[C@@H]1CO	.	.	-2	.	.	.	.	.	.	.	.	.
C/C(=N\NC(=O)c1nnn(-c2nonc2N)c1-c1ccc2c(c1)OCO2)c1ccc(F)cc1	0	-9	-10	13	1	0	.	.	.	.	.	.
Cn1c2ccccc2c(=O)c2cc(C#Cc3ccsc3)ccc21	3	-6	62*	-2	33	1	1.1	?	1.4	-4	8	-6
Cc1ccc(C2OCC3(CO2)COC(c2ccc(C)cc2)OC3)cc1 (configuration not stated)	-3	1	.	1	-1	0	.	.	.	.	.	.
O=C(N/N=C/c1ccc(Cl)cc1)Nc1ccccc1	1	11	59*	4	-4	3	1.4	0.84	1.7	-7	-1	-12
Cc1ccc2c(CN(C)Cc3cccc(F)c3)cc(=O)oc2c1	3	-5	90*	-5	1	1	0.97	?	1.6	4	-6	-11
CSCc1nc2sc(C(=O)Nc3nc(C)cs3)c(C)c2c(=O)[nH]1	4	-3	60*	-8	.	1	1.2	1.1	1.3	-3	-19	2
CC(C)C[C@H]1CN([C@@H](Cc2ccc(O)cc2)CN2CCC[C@@H]2CN2C(=S)NC[C@@H]2Cc2ccccc2)C(=S)N1CC1CCCCCC1	-1	.	-4	.	.	.	.	.	.	.	.	.
Cc1c(C(=O)NN)[nH]c2ccc([N+](=O)[O-])cc12	-2	.	.	.	.	.	.	.	.	.	.	.
COc1ccc(N2CC(C(=O)Nc3ccc(S(=O)(=O)Nc4nccs4)cc3)CC2=O)cc1 (configuration not stated)	-1	5	.	1	-3	0	.	.	.	.	.	.
CN(C)S(=O)(=O)c1ccc2c(c1)/C(=C/c1cc3c([nH]1)CCCC3)C(=O)N2	1	4	59*	-14	-7	1	2.2*	1.1	7.7*	-17	22	-6
COc1ccccc1C=Cc1ccnc2ccccc12	-1	1	82*	-21	.	-1	1.1	0.49*	11*	-8	34	-37
COc1ccc(-c2csc(C(O)c3ccc(F)cc3)n2)cc1 (configuration not stated)	0	.	60*	.	.	.	1.1	0.82	1.7	1	-9	3
N#Cc1c(/N=C/c2cccs2)sc2c1CCC2	3	-3	105*	1	5	0	1.1	?	1.2	-10	-9	-4
O=C(NNc1nc2cc3c(cc2s1)OCO3)c1ccccc1	0	12	31	-3	6	0	.	.	.	.	.	.
C[C@@H]1CN([C@H](C)CO)C(=O)c2cccc(NS(=O)(=O)c3cccs3)c2O[C@@H]1CN(C)S(=O)(=O)c1cccs1	.	.	10	.	.	.	.	.	.	.	.	.
SMILES	SMARCA2 act	Rtt109 Vps75	esBAF inh	dFosB activator	Dyrk1A ADPGlo	CDK5 inh	Ring1 derepress	esBAF Fgf4 qPCR	Bmi1 derepress	A549 tox SP	HepG2 cytotox SP	HEK293 tox SP
C/C=C/c1ccc([C@@H]2[C@@H](CO)N(C(=O)C3CC3)[C@H]2CN(C)C(=O)CC2CC2)cc1	.	.	0	.	.	.	.	.	.	.	.	.
C=CCNC(=O)CSc1nc2ccccc2c(=O)n1CCc1ccc(OC)c(OC)c1	3	6	3	-5	-1	0	.	.	.	.	.	.
Cc1ccc(-c2nc3ccccc3[nH]2)cn1	2	7	63*	-10	16	2	0.9	1.4	1.4	-30	-38	-28
C[C@H](CO)N1C[C@H](C)[C@@H](CN(C)Cc2ccc3c(c2)OCO3)Oc2ccc(NC(=O)C3CC3)cc2C1=O	.	.	-3	.	.	.	.	.	.	.	.	.
CCOC(=O)c1c(C)[nH]c(C(=O)O)c1C	0	-2	-4	6	6	-2	.	.	.	.	.	.
Cc1cc(NC(=O)Nc2ccc3c(ccn3C)c2)sn1	6	-6	81*	-4	-8	1	1.5	0.94	1.5	-2	1	-11
COC(=O)C(Cc1ccc(OC(=O)c2ccc(Cl)cc2)cc1)N1Cc2ccccc2C1=O (configuration not stated)	4	7	72*	-6	-4	1	1.2	0.84	1.2	3	-30	-5
CCCC#Cc1cnc2c(c1)C(=O)N([C@@H](C)CO)C[C@H](C)[C@H](CN(C)C(=O)Cc1cccnc1)O2	.	.	-3	.	.	.	.	.	.	.	.	.
Cc1cccc(NC(=O)C2C3CCCCC32)c1 (configuration not stated)	6	-7	67*	-1	-2	0	0.95	0.87	1.6	-13	-4	-6
COc1cc(CCC(=O)OCC(=O)Nc2ccc(F)c(F)c2F)cc(OC)c1OC	0	3	-2	-1	6	-1	.	.	.	.	.	.
O=C(Nc1nc(-c2cccs2)cs1)c1ccc(Cl)s1	0	10	33	15	-1	1	.	.	.	.	.	.
